Results as given in paper PMC8222333, “AsCas12a ultra nuclease facilitates the rapid generation of therapeutic cell medicines”.

Experiments:
Assay in all cases: Spec-seq (native PAGE EMSA with sequencing of bound and unbound); 25 mM Tris-HCl pH 7.4, 150 mM KCl, 5 mM MgCl2, 10% glycerol, 1 mM DTT, 40 ng/uL salmon sperm DNA; 400 nM Cas12a, 480 nM crRNA, 50 nM library, 37 C 1 h; native PAGE at room temperature; high values mean tight binding
Details in all cases: protein: recombinant
[1] = target: dAsCas12a S542R (Acidaminococcus sp., UniProt U2UMQ6 1-1307, S542R;D908A;E993A;D1235A)
[2] = target: d-enCas12a (Acidaminococcus sp., UniProt U2UMQ6 1-1307, E174R;S542R;K548R;D908A;E993A;D1235A)
[3] = target: d-enCas12a-Ultra (Acidaminococcus sp., UniProt U2UMQ6 1-1307, E174R;S542R;K548R;M537R;F870L;D908A;E993A;D1235A)
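Further: relative affinity from the bound to unbound sequence frequency ratio in Spec-seq.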

Row | Binder | binding signal [1] | binding signal [2] | binding signal [3]
1 | AACG (dsDNA) DNA 1: GCTATCTAGTGCTCAGTACGCACTGAACGAGGAAACTTCTGGCAGGACCAGGTCATGAGATCGGAAGAGCACACGTCTGAACTCCAGTCA DNA 2: TGACTGGAGTTCAGACGTGTGCTCTTCCGATCTCATGACCTGGTCCTGCCAGAAGTTTCCTCGTTCAGTGCGTACTGAGCACTAGATAGC RNA: AAUUUCUACUCUUGUAGAUAGGAAACUUCUGGCAGGACC | -8.29 lnKA | -4.8 lnKA | -2.04 lnKA
2 | ACGA (dsDNA) DNA 1: GCTATCTAGTGCTCAGTACGCACTGACGAAGGAAACTTCTGGCAGGACCAGGTCATGAGATCGGAAGAGCACACGTCTGAACTCCAGTCA DNA 2: TGACTGGAGTTCAGACGTGTGCTCTTCCGATCTCATGACCTGGTCCTGCCAGAAGTTTCCTTCGTCAGTGCGTACTGAGCACTAGATAGC RNA: AAUUUCUACUCUUGUAGAUAGGAAACUUCUGGCAGGACC | -8.68 lnKA | -5.84 lnKA | -3.39 lnKA
3 | AGAC (dsDNA) DNA 1: GCTATCTAGTGCTCAGTACGCACTGAGACAGGAAACTTCTGGCAGGACCAGGTCATGAGATCGGAAGAGCACACGTCTGAACTCCAGTCA DNA 2: TGACTGGAGTTCAGACGTGTGCTCTTCCGATCTCATGACCTGGTCCTGCCAGAAGTTTCCTGTCTCAGTGCGTACTGAGCACTAGATAGC RNA: AAUUUCUACUCUUGUAGAUAGGAAACUUCUGGCAGGACC | -8.52 lnKA | -5.69 lnKA | -3.24 lnKA
4 | AGCA (dsDNA) DNA 1: GCTATCTAGTGCTCAGTACGCACTGAGCAAGGAAACTTCTGGCAGGACCAGGTCATGAGATCGGAAGAGCACACGTCTGAACTCCAGTCA DNA 2: TGACTGGAGTTCAGACGTGTGCTCTTCCGATCTCATGACCTGGTCCTGCCAGAAGTTTCCTTGCTCAGTGCGTACTGAGCACTAGATAGC RNA: AAUUUCUACUCUUGUAGAUAGGAAACUUCUGGCAGGACC | -8.4 lnKA | -3.23 lnKA | -0.786 lnKA
5 | AAGG (dsDNA) DNA 1: GCTATCTAGTGCTCAGTACGCACTGAAGGAGGAAACTTCTGGCAGGACCAGGTCATGAGATCGGAAGAGCACACGTCTGAACTCCAGTCA DNA 2: TGACTGGAGTTCAGACGTGTGCTCTTCCGATCTCATGACCTGGTCCTGCCAGAAGTTTCCTCCTTCAGTGCGTACTGAGCACTAGATAGC RNA: AAUUUCUACUCUUGUAGAUAGGAAACUUCUGGCAGGACC | -8.67 lnKA | -5.8 lnKA | -3.49 lnKA
6 | ACCC (dsDNA) DNA 1: GCTATCTAGTGCTCAGTACGCACTGACCCAGGAAACTTCTGGCAGGACCAGGTCATGAGATCGGAAGAGCACACGTCTGAACTCCAGTCA DNA 2: TGACTGGAGTTCAGACGTGTGCTCTTCCGATCTCATGACCTGGTCCTGCCAGAAGTTTCCTGGGTCAGTGCGTACTGAGCACTAGATAGC RNA: AAUUUCUACUCUUGUAGAUAGGAAACUUCUGGCAGGACC | -5.2 lnKA | -2.44 lnKA | -0.482 lnKA
7 | AAGT (dsDNA) DNA 1: GCTATCTAGTGCTCAGTACGCACTGAAGTAGGAAACTTCTGGCAGGACCAGGTCATGAGATCGGAAGAGCACACGTCTGAACTCCAGTCA DNA 2: TGACTGGAGTTCAGACGTGTGCTCTTCCGATCTCATGACCTGGTCCTGCCAGAAGTTTCCTACTTCAGTGCGTACTGAGCACTAGATAGC RNA: AAUUUCUACUCUUGUAGAUAGGAAACUUCUGGCAGGACC | -8.46 lnKA | -5.71 lnKA | -3.41 lnKA
8 | ACAA (dsDNA) DNA 1: GCTATCTAGTGCTCAGTACGCACTGACAAAGGAAACTTCTGGCAGGACCAGGTCATGAGATCGGAAGAGCACACGTCTGAACTCCAGTCA DNA 2: TGACTGGAGTTCAGACGTGTGCTCTTCCGATCTCATGACCTGGTCCTGCCAGAAGTTTCCTTTGTCAGTGCGTACTGAGCACTAGATAGC RNA: AAUUUCUACUCUUGUAGAUAGGAAACUUCUGGCAGGACC | -8.6 lnKA | -5.98 lnKA | -3.44 lnKA
9 | ACAC (dsDNA) DNA 1: GCTATCTAGTGCTCAGTACGCACTGACACAGGAAACTTCTGGCAGGACCAGGTCATGAGATCGGAAGAGCACACGTCTGAACTCCAGTCA DNA 2: TGACTGGAGTTCAGACGTGTGCTCTTCCGATCTCATGACCTGGTCCTGCCAGAAGTTTCCTGTGTCAGTGCGTACTGAGCACTAGATAGC RNA: AAUUUCUACUCUUGUAGAUAGGAAACUUCUGGCAGGACC | -8.48 lnKA | -5.72 lnKA | -3.38 lnKA
10 | ACCG (dsDNA) DNA 1: GCTATCTAGTGCTCAGTACGCACTGACCGAGGAAACTTCTGGCAGGACCAGGTCATGAGATCGGAAGAGCACACGTCTGAACTCCAGTCA DNA 2: TGACTGGAGTTCAGACGTGTGCTCTTCCGATCTCATGACCTGGTCCTGCCAGAAGTTTCCTCGGTCAGTGCGTACTGAGCACTAGATAGC RNA: AAUUUCUACUCUUGUAGAUAGGAAACUUCUGGCAGGACC | -6.71 lnKA | -4.92 lnKA | -1.45 lnKA
11 | ACGT (dsDNA) DNA 1: GCTATCTAGTGCTCAGTACGCACTGACGTAGGAAACTTCTGGCAGGACCAGGTCATGAGATCGGAAGAGCACACGTCTGAACTCCAGTCA DNA 2: TGACTGGAGTTCAGACGTGTGCTCTTCCGATCTCATGACCTGGTCCTGCCAGAAGTTTCCTACGTCAGTGCGTACTGAGCACTAGATAGC RNA: AAUUUCUACUCUUGUAGAUAGGAAACUUCUGGCAGGACC | -8.74 lnKA | -5.85 lnKA | -3.49 lnKA
12 | AGAT (dsDNA) DNA 1: GCTATCTAGTGCTCAGTACGCACTGAGATAGGAAACTTCTGGCAGGACCAGGTCATGAGATCGGAAGAGCACACGTCTGAACTCCAGTCA DNA 2: TGACTGGAGTTCAGACGTGTGCTCTTCCGATCTCATGACCTGGTCCTGCCAGAAGTTTCCTATCTCAGTGCGTACTGAGCACTAGATAGC RNA: AAUUUCUACUCUUGUAGAUAGGAAACUUCUGGCAGGACC | -8.54 lnKA | -5.75 lnKA | -3.47 lnKA
13 | AGAG (dsDNA) DNA 1: GCTATCTAGTGCTCAGTACGCACTGAGAGAGGAAACTTCTGGCAGGACCAGGTCATGAGATCGGAAGAGCACACGTCTGAACTCCAGTCA DNA 2: TGACTGGAGTTCAGACGTGTGCTCTTCCGATCTCATGACCTGGTCCTGCCAGAAGTTTCCTCTCTCAGTGCGTACTGAGCACTAGATAGC RNA: AAUUUCUACUCUUGUAGAUAGGAAACUUCUGGCAGGACC | -8.48 lnKA | -5.79 lnKA | -3.32 lnKA
14 | AAGA (dsDNA) DNA 1: GCTATCTAGTGCTCAGTACGCACTGAAGAAGGAAACTTCTGGCAGGACCAGGTCATGAGATCGGAAGAGCACACGTCTGAACTCCAGTCA DNA 2: TGACTGGAGTTCAGACGTGTGCTCTTCCGATCTCATGACCTGGTCCTGCCAGAAGTTTCCTTCTTCAGTGCGTACTGAGCACTAGATAGC RNA: AAUUUCUACUCUUGUAGAUAGGAAACUUCUGGCAGGACC | -8.52 lnKA | -5.74 lnKA | -3.38 lnKA
15 | ACGG (dsDNA) DNA 1: GCTATCTAGTGCTCAGTACGCACTGACGGAGGAAACTTCTGGCAGGACCAGGTCATGAGATCGGAAGAGCACACGTCTGAACTCCAGTCA DNA 2: TGACTGGAGTTCAGACGTGTGCTCTTCCGATCTCATGACCTGGTCCTGCCAGAAGTTTCCTCCGTCAGTGCGTACTGAGCACTAGATAGC RNA: AAUUUCUACUCUUGUAGAUAGGAAACUUCUGGCAGGACC | -8.37 lnKA | -6.05 lnKA | -3.43 lnKA
16 | AACT (dsDNA) DNA 1: GCTATCTAGTGCTCAGTACGCACTGAACTAGGAAACTTCTGGCAGGACCAGGTCATGAGATCGGAAGAGCACACGTCTGAACTCCAGTCA DNA 2: TGACTGGAGTTCAGACGTGTGCTCTTCCGATCTCATGACCTGGTCCTGCCAGAAGTTTCCTAGTTCAGTGCGTACTGAGCACTAGATAGC RNA: AAUUUCUACUCUUGUAGAUAGGAAACUUCUGGCAGGACC | -8.54 lnKA | -4.69 lnKA | -1.81 lnKA
17 | ACAG (dsDNA) DNA 1: GCTATCTAGTGCTCAGTACGCACTGACAGAGGAAACTTCTGGCAGGACCAGGTCATGAGATCGGAAGAGCACACGTCTGAACTCCAGTCA DNA 2: TGACTGGAGTTCAGACGTGTGCTCTTCCGATCTCATGACCTGGTCCTGCCAGAAGTTTCCTCTGTCAGTGCGTACTGAGCACTAGATAGC RNA: AAUUUCUACUCUUGUAGAUAGGAAACUUCUGGCAGGACC | -8.64 lnKA | -5.79 lnKA | -3.45 lnKA
